These results are taken from ChEMBL document CHEMBL3988442, “University of Dundee, Small-Polar-MMV Screening Library” (2021).

Holding throughout (design): scale not given: direction of the effect not stated beside the values
Test [1] deals with Protein translocase subunit SecA (Escherichia coli (strain K12)) (UniProt P10408). Put plainly: Assay to Identify E. coli SecA ATPase Inhibitors. The class given is functional. The conditions noted are these: 30 µM.
Test [2] has as its target T1, Ubiquitin-activating enzyme e1, putative (Leishmania donovani (strain BPK282A1)) (UniProt E9BSI1).
T1 sequence (whole entry): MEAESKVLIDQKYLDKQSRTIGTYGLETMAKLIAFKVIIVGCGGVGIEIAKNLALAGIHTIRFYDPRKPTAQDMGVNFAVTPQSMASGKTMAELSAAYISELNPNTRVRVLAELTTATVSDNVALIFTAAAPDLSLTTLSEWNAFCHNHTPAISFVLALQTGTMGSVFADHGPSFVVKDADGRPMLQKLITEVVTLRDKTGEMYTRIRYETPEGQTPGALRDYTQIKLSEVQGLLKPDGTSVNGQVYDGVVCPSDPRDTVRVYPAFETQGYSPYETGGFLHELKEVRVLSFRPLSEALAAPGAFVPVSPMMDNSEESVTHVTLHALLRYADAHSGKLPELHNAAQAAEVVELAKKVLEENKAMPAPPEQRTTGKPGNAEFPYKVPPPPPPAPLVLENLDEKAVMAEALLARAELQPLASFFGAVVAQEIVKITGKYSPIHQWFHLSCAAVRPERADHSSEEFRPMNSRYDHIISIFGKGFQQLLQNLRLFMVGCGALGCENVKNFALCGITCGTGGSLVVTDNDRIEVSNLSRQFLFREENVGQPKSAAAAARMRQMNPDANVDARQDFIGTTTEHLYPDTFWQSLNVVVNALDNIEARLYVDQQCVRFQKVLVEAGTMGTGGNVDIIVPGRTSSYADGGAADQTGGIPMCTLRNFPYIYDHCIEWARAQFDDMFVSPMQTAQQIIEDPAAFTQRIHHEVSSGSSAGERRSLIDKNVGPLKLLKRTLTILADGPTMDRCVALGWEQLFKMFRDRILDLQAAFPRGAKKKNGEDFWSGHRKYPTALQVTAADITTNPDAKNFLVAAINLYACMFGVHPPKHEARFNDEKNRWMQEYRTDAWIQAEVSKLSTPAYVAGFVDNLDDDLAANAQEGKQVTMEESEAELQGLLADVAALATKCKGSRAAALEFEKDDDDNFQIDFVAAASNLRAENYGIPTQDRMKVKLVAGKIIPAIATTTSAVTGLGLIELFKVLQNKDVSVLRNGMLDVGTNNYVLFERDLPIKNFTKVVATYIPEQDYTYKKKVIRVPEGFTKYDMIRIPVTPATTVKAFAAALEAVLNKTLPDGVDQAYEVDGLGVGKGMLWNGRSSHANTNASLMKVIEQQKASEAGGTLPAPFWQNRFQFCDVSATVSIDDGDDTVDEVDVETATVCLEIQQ
Put plainly: Leishmania donovani Ubiquitin Activating Enzyme (LdE1). The class given is functional. The conditions noted are these: 30 µM.

Test [3] addresses AMP-activated protein kinase, AMPK (Homo sapiens) (UniProt P54646+O43741+P54619+Q9UGJ0+Q9Y478+Q13131+Q9UGI9). Put plainly: AMP-dependent Kinase enzyme assay. An in vitro enzyme assay that detects ADP turnover that is directly proportional to AMPK activity. This uses naive AMPK that is activated during the assay with MK-8722. The class given is functional. The conditions noted are these: 30 µM.

Test [4] deals with Sialic acid-binding Ig-like lectin 9 (Homo sapiens) (UniProt Q9Y336). Put plainly: Hs-Siglec9 ALPHAscreen SOP 20170721. The conditions noted are these: 10 µM. For orientation: Bead proximity is the source of the signal in Alpha formats.
Another test deals with Trypanosoma cruzi. Put plainly: Trypanosoma cruzi phosphomannomutase and mannose-1-phosphate guanylyltransferase assay. The conditions noted are these: 10 µM. The class given is functional.
The target of test [5] is T2, Arginase-2, mitochondrial (Homo sapiens) (UniProt P78540).
T2 sequence (whole entry): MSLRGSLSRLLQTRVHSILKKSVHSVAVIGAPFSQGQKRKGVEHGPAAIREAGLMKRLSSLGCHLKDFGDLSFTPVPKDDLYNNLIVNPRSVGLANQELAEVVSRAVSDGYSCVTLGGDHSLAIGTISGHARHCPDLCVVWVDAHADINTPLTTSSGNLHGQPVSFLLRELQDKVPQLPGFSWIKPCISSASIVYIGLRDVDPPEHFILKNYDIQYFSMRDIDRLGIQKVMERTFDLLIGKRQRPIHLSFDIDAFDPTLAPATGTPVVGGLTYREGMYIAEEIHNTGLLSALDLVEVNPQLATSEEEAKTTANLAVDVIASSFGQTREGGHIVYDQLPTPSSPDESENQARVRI
Put plainly: in vitro enzyme assay to detect the production of urea directly proportional to the activity of Arginase II. Note: in the data most compounds retested in dose-response had high values. The class given is functional. The conditions noted are these: 33.3 µM.

The target in test [6] is T3, Proteasome subunit beta (Trypanosoma cruzi) (UniProt O96673).
T3 sequence (whole entry): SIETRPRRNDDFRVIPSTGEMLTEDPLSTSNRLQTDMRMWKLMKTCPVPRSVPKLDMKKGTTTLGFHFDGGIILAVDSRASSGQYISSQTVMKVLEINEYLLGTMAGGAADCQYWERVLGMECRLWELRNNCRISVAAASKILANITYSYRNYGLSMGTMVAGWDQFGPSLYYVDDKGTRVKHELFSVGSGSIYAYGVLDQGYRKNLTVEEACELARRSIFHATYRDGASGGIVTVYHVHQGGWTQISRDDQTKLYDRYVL
Put plainly: Trypanosoma cruzi proteasome chymotrypsin-like activity (TcProtChymo) assay. Note: in the data most compounds retested in dose-response had high values. The conditions noted are these: 9.37 µM. The class given is functional.

The species entered for another test is Homo sapiens. Put plainly: To identify inhibition of the IFN signalling (Jak-Stat) pathway via expression of an eGFP reporter gene under the control of an IFN-stimulated response element (ISRE) containing MxA promoter. The class given is functional. The conditions noted are these: 30 µM. A general note: Reporter assays use an easily measured gene product as a stand-in for the process of interest.

The target of test [7] is T4, Tyrosyl-tRNA synthetase, putative (Trypanosoma cruzi (strain CL Brener)) (UniProt Q4DSP6).
T4 sequence (whole entry): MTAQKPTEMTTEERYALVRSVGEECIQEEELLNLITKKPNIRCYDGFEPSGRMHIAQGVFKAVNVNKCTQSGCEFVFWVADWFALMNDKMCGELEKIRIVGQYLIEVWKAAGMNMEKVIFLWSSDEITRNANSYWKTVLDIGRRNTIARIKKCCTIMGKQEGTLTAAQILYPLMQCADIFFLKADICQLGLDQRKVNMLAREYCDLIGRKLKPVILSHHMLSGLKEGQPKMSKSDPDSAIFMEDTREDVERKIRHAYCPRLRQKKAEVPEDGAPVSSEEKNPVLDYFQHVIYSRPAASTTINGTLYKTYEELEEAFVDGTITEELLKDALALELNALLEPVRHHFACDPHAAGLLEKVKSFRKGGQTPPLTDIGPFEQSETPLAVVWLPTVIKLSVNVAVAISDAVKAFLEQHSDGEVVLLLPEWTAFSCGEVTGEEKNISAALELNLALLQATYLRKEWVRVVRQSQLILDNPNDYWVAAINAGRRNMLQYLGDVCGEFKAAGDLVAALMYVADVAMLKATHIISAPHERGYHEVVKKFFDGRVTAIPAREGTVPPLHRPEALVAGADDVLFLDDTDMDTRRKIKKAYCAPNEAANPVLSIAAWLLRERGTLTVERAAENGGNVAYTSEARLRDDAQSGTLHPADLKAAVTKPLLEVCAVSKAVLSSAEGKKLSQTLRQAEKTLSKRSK
Put plainly: Trypanosoma cruzi tyrosyl tRNA synthetase (TcYRS) _High Tyrosine SOP. Note: in the data most compounds retested in dose-response had high values. The class given is functional. The conditions noted are these: 30 µM.

Test [8] addresses T4, Tyrosyl-tRNA synthetase, putative (Trypanosoma cruzi (strain CL Brener)). Briefly: Trypanosoma cruzi tyrosyl tRNA synthetase (TcYRS) SOP. The class given is functional. The conditions noted are these: 30 µM.
Test [9] deals with Chromo domain-containing protein 1 (Saccharomyces cerevisiae (strain ATCC 204508 / S288c) (Baker's yeast)) (UniProt P32657). Put plainly: ScCHD-1 Enzyme Inhibition Assay. Note: in the data most compounds retested in dose-response had high values. The class given is functional. The conditions noted are these: 30 µM.

For some of these results: Results with a measured potency or affinity are listed apart.

Sequence of Protein translocase subunit SecA (Escherichia coli (strain K12)) (P10408 whole entry): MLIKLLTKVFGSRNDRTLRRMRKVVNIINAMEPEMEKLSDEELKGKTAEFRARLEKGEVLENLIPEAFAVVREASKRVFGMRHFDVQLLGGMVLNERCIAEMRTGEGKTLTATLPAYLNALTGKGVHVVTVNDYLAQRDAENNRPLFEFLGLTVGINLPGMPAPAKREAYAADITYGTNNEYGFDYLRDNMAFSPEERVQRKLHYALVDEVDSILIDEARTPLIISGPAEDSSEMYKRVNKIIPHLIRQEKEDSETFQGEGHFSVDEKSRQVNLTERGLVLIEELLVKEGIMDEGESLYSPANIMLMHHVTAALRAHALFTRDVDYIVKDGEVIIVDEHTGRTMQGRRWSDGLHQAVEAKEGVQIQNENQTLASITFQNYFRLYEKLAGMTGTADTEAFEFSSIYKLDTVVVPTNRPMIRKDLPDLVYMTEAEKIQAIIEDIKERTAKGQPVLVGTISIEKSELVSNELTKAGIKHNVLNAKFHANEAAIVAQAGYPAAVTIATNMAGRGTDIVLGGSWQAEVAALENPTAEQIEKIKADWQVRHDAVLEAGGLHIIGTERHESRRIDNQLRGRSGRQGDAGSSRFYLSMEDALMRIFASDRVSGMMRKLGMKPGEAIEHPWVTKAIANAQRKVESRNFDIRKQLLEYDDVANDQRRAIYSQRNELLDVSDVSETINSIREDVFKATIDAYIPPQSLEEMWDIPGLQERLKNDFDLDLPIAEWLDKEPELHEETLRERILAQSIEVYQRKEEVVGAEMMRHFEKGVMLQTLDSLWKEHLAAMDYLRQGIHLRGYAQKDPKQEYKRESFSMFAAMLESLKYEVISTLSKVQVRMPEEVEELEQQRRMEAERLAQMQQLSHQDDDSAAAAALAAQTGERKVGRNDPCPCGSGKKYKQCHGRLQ
Sequence of Sialic acid-binding Ig-like lectin 9 (Homo sapiens) (Q9Y336 whole entry): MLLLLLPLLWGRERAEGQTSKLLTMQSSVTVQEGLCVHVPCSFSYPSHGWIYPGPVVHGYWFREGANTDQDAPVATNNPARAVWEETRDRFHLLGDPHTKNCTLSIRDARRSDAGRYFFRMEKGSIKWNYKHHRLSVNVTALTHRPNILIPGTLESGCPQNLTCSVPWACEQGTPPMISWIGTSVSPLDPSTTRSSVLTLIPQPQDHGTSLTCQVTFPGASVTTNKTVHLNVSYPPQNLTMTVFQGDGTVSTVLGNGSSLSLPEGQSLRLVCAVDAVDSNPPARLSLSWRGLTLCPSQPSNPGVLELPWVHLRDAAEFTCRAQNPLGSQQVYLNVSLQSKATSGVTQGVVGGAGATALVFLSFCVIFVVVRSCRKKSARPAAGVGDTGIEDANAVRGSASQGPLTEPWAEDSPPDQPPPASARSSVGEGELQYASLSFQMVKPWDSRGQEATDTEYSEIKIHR
Sequence of Chromo domain-containing protein 1 (Saccharomyces cerevisiae (strain ATCC 204508 / S288c) (Baker's yeast)) (P32657 whole entry, the tested form may be a part): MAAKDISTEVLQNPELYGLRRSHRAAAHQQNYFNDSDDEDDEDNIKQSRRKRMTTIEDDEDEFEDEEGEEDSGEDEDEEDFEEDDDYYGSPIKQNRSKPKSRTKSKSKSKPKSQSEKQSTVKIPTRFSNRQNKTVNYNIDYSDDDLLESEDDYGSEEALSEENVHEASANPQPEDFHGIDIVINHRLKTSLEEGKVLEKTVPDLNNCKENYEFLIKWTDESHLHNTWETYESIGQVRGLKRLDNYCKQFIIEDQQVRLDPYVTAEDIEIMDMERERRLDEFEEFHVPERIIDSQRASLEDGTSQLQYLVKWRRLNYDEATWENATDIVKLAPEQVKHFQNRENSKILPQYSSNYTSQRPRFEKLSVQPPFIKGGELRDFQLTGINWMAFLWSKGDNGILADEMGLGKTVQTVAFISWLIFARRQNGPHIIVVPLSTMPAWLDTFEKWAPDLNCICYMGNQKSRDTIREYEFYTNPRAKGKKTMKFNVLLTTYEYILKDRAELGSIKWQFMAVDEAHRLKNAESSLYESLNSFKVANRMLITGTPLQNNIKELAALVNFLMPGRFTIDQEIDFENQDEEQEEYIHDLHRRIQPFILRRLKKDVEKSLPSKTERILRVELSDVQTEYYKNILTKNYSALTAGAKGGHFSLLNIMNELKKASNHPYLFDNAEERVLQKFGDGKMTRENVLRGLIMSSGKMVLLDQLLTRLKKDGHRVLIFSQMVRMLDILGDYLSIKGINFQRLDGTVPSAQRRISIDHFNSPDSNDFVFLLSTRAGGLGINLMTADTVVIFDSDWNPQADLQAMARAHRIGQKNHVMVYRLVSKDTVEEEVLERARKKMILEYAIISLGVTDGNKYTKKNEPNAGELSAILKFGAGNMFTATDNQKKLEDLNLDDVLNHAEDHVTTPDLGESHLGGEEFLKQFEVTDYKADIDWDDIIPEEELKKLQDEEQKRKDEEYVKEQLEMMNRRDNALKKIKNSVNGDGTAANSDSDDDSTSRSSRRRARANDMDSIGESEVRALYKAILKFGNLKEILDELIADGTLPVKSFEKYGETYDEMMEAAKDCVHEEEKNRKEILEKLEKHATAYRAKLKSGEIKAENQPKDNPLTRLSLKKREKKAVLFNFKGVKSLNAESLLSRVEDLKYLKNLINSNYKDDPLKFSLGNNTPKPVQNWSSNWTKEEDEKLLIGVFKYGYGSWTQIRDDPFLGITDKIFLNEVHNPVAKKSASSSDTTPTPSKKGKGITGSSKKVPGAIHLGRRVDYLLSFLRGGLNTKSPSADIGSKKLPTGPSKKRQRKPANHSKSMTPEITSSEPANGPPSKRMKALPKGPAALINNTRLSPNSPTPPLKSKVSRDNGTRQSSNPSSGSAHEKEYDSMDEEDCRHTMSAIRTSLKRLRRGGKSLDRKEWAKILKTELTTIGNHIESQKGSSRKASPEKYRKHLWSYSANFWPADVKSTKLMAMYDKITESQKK

With `CC(NC(=O)N(C)Cc1ccncc1)c1nncn1C` (stereo unspecified), the Percent Effect in [1] was -3.28%; in test [2], 20.8%; in test [3], 3.42%; in test [4] it was 21%; with Trypanosoma cruzi, 2.43%; in test [5] it was 22.5%. For the same compound, the Percent Effect was 13.2% in test [6]; -6.33% in the test filed under Homo sapiens; 1.05% in test [7]; 15.4% in [8]; -7.53% in test [9].
As for `COc1ccc(CCN2CCCC(Cn3nc(C)nc3C)C2)cc1` (stereo unspecified), the Percent Effect was -1.76% in test [1]; -11.4% in [2]; -0.842% in test [3]; 1.01% in test [4]; 2.77% with Trypanosoma cruzi; -2.8% in test [5]. Moreover, the Percent Effect in [6] was 8.58%; in the test listed under Homo sapiens, -4.76%; in test [7], 8.33%; in [8] it was 10.1%; in test [9], -19.5%.
Consider `Cn1cc(-c2csc(CN3CCOCC3)n2)cn1`, for which the Percent Effect in test [1] is 2.9%; in [2], 4.17%; in test [3], -3.9%; in test [4], 1.67%; in the test with Trypanosoma cruzi it was 0.0972%; in test [5], 8.39%. Besides, the Percent Effect was 1.58% in test [6]; -3.07% in the test filed under Homo sapiens; -1.05% in test [7]; 2.56% in [8]; -1.39% in test [9].
In the case of `CN(C)C(CNC(=O)NCCc1cccc(O)c1)c1ccco1` (stereo unspecified), the Percent Effect in test [1] was -1.55%; in test [2], 5.41%; in test [3], 0.167%; in test [4], 22.4%; with Trypanosoma cruzi it was 3.81%; in [5] it was 6.7%. The Percent Effect in test [6] is 13%; in the test listed under Homo sapiens, -1.66%; in test [7], 0%; in [8] it was 6.17%; in test [9] it was -9.98%.
For `CN(C)C(=O)N[C@@H]1CN(Cc2ccc3c(c2)OCO3)[C@@H]2CCCO[C@@H]21`, the Percent Effect in [1] is -4.35%; in [2] it was 5.33%; in test [3], 4.23%; in test [4], 8.52%; in the test on Trypanosoma cruzi it was -0.386%; in test [5], -58.6%. Further, the Percent Effect in test [6] is 14.5%; in the test filed under Homo sapiens, 1.11%; in test [7] it was 7.29%; in test [8], 17.5%; in test [9], -5.44%.
`CC(C)Cc1nc(OCC(=O)O)c(C#N)c2c1CCC2`: the Percent Effect in [1] is 1.44%; in [2] it was 9.33%; in test [3], -5.52%; in test [4], -3.77%; in the test with Trypanosoma cruzi it was 1.57%; in [5], -2.29%. In addition, the Percent Effect was 9.24% in test [6]; 3.54% in the test filed under Homo sapiens; -1.06% in test [7]; 2.56% in test [8]; -8.05% in [9].
Regarding `Cc1cc(NC(=O)NCc2cccnc2OC(C)C)n(C)n1`, the Percent Effect in test [1] was -2.88%; in test [2], 8.86%; in test [3], 1.26%; in [4] it was 3.66%; in the test with Trypanosoma cruzi, 0.103%; in test [5], -1.07%. For the same compound, the Percent Effect in test [6] was 19.4%; in the test listed under Homo sapiens, 4.52%; in test [7], 3.12%; in test [8], 12.7%; in test [9] it was -22.1%.
With `COc1ccc(C2=CCN(C(=O)C3CCCN(C(N)=O)C3)CC2)cc1` (stereo unspecified), the Percent Effect in test [1] was -3.88%; in test [2], 7.89%; in [3], 4.4%; in [4], -4.74%; with Trypanosoma cruzi, 7.75%; in test [5], -2.52%. Further, the Percent Effect in test [6] was 12.9%; in the test listed under Homo sapiens, 2.88%; in test [7] it was 6.4%; in [8], 18.5%; in test [9] it was -7.24%.
As to `Cc1nc(NC2CCCC2)cc(C2CCN2C(=O)c2ccccc2)n1` (stereo unspecified), the Percent Effect is -6.88% in [1]; 4.05% in test [2]; 3.55% in test [3]; 0.412% in test [4]; 3.16% with Trypanosoma cruzi; -1.62% in test [5]. Also, the Percent Effect in test [6] is 6.08%; in the test listed under Homo sapiens, -2.7%; in test [7], 1.07%; in test [8], 3.9%; in test [9] it was -22.1%.
On to `Cc1nc(C)n(CC2CCCCN2CC(=O)NC2CCOCC2)n1` (stereo unspecified), for which the Percent Effect in test [1] was -5.64%; in test [2], 18.2%; in [3] it was 6.87%; in test [4] it was 5.39%; in the test on Trypanosoma cruzi, 6.37%; in [5] it was -6.05%. In addition, the Percent Effect is 5.07% in test [6]; -0.818% in the test filed under Homo sapiens; 3.88% in [7]; 19.5% in [8]; -7.41% in test [9].
On to `c1coc(-c2noc(CN3CCCC(Cn4cncn4)C3)n2)c1` (stereo unspecified), for which the Percent Effect in [1] was -6.64%; in test [2], 7.59%; in [3], -3.53%; in [4] it was 4.26%; with Trypanosoma cruzi it was 6.14%; in test [5], -3.04%. Also, the Percent Effect in test [6] was 2.05%; in the test filed under Homo sapiens it was 3.63%; in test [7], -1.48%; in test [8] it was 11.4%; in test [9] it was -5.56%.
